The campaign covered roughly 99,000 compounds. About 340 (0.34%) were called active. Rule as the data show it: active = TR-FRET ratio above about 2300; inactive = the rest. Shown is part of a subset that was picked to be rich in actives.
Experiment: signal artefacts in PPARgamma/SRC-1 readout – biochemical, TR-FRET emission ratio, artefact control for PPARgamma SRC-1 recruitment agonists, primary screen (AID 1051)
Conditions: TR-FRET detection artefact counter-screen, at 8 µM, hits give high values

| SMILES | TR-FRET ratio |
| --- | --- |
| O=C(Nc1ccc([N+](=O)[O-])cc1)C1(c2ccccc2)CCOCC1 | 1740 (inactive) |
| CN1CCN(S(=O)(=O)c2cccc(C(=O)N3CCc4ccccc43)c2)CC1 | 1760 (inactive) |
| Cc1ccnc(NS(=O)(=O)c2ccc(NC(=O)c3ccc(S(=O)(=O)N(C)C)cc3)cc2)n1 | 1700 (inactive) |
| CCOc1c(CNCc2ccc(C(=O)O)cc2)cccc1OC | 1910 (inactive) |
| CCC(=O)N(Cc1cc2ccccc2[nH]c1=O)c1ccc(OC)cc1 | 1990 (inactive) |
| CCC(C)NC(=O)/C=C/c1ccc(S(=O)(=O)NCc2ccco2)cc1 (stereo unspecified) | 1910 (inactive) |
| Cc1nc2ccccc2c(C)c1C(=O)c1ccc(F)cc1 | 1400 (inactive) |
| COC(=O)c1c(C)[nH]c(C)c1-c1ccc([N+](=O)[O-])cc1 | 1710 (inactive) |
| O=C(COC(=O)/C=C/c1cccc(Cl)c1)NCCc1ccccc1 | 1750 (inactive) |
| O=C(Nc1ccncc1)c1cc(-c2ccccn2)nc2ccc(Br)cc12 | 1860 (inactive) |
| Cc1cc(CNCc2c(C(=O)N(C)Cc3ccccc3)nc3ccccn23)nn1C | 1760 (inactive) |
| O=C(COC(=O)c1cc(-c2cccs2)nn1-c1ccccc1)Nc1cc([N+](=O)[O-])ccc1Cl | 2060 (inactive) |
| O=C(NCCCNc1ccc([N+](=O)[O-])cc1Cl)c1ccccc1F | 1920 (inactive) |
| Cc1cc(C)cc(C(=O)N(CCc2ccccc2)C2=CC3CCC(C2)N3C)c1 (stereo unspecified) | 1720 (inactive) |
| CC(=O)N(CCCN(C)C)c1nc2ccc(C)cc2s1 | 2080 (inactive) |
| CCN1CCN(CC(=O)c2cc(OC)c(OC)c(OC)c2)CC1 | 1990 (inactive) |
| COc1cc(C(=O)OCc2ccc([N+](=O)[O-])cc2)cc(OC)c1OC | 1470 (inactive) |
| O=C(Nc1nnc(-c2ccco2)o1)c1ccc(S(=O)(=O)N2CCOCC2)cc1 | 1880 (inactive) |
| CC(CC(=O)O)CC(=O)NNC(=O)c1cccc(Br)c1 (stereo unspecified) | 1850 (inactive) |
| O=C(CO/N=C/c1ccccc1OC(F)F)NC1CCCC1 | 2060 (inactive) |
| Cc1ccc(-c2nc(-c3cccnc3)sc2CC(=O)Nc2ccc(C)c(Cl)c2)cc1 | 2930 (active) |
| C/C(N)=C(/C#N)C(=O)COC(=O)C1CCN(C(=O)c2ccc(Cl)cc2)CC1 | 1880 (inactive) |
| Cc1cc(NC(=O)CSc2nc3c(cc2C#N)CCCCC3)no1 | 1930 (inactive) |

| SMILES | TR-FRET ratio |
| --- | --- |
| CC1CC(C)(C)NC(=S)N1CCC(=O)N1CCN(Cc2ccccc2)CC1 (stereo unspecified) | 1810 (inactive) |
| Fc1ccc(COc2cccc(-c3n[nH]c(=S)o3)c2)cc1 | 3340 (active) |
| COc1ccc(OCC(=O)Nc2nnc(-c3ccco3)s2)cc1 | 2500 (active) |
| Cc1ccc(C(=O)NC(=S)Nc2ccccc2C)cc1 | 1630 (inactive) |
| CC(C)OC(=O)CN1CCN(c2ccc(Cl)cc2)CC1 | 1890 (inactive) |
| O=C(COC(=O)c1ccc(F)cc1)Nc1nc2ccc([N+](=O)[O-])cc2s1 | 1760 (inactive) |
| Cc1ccc(C2NC(C(=O)O)CS2)cc1 (stereo unspecified) | 1760 (inactive) |
| CC(C)CNC(=O)C(=O)Nc1ccc(N(C)C)cc1 | 1880 (inactive) |
| COC(=O)C(C)N=Cc1ccccc1 (stereo unspecified) | 1960 (inactive) |
| CN1CCN(CC#CCC2(O)c3ccccc3-c3ccccc32)CC1 | 1610 (inactive) |
| CCN(CCCNC(=O)CSc1cc(=O)n(C)c2cc(Cl)ccc12)Cc1ccccc1 | 3020 (active) |
| COc1cccc(NC(=S)NC(=O)c2c(Cl)c(C)nn2C)c1 | 2600 (active) |
| Cc1ccccc1-c1n[nH]c(=S)n1C | 1660 (inactive) |
| CCOc1ccc(N(CC(=O)NCCc2ccc(OC)cc2)S(C)(=O)=O)cc1 | 1790 (inactive) |
| COCCNC(=O)C(OC(=O)c1cccs1)c1ccc(F)cc1 (stereo unspecified) | 1860 (inactive) |
| COC(=O)c1onc(-c2c(OC)cc(OC)cc2OC)c1C(=O)OC | 1640 (inactive) |
| Cc1ccc(Sc2ccncc2S(N)(=O)=O)cc1 | 1560 (inactive) |
| O=C(Nc1cccnc1)c1ccc(Cl)cc1[N+](=O)[O-] | 2040 (inactive) |
| CCC1CO/C(=C(\C(=C(Cl)Cl)N2CCOCC2)[N+](=O)[O-])N1 (stereo unspecified) | 1830 (inactive) |
| Cc1ccc(NS(=O)(=O)c2cccs2)cc1S(=O)(=O)N1CCCCCC1 | 2400 (active) |
| O=C(Cc1cccs1)Nc1cccc(-c2nc3ccccc3[nH]2)c1 | 1820 (inactive) |
| CC1(C)C(C=C(Cl)Cl)C1C(=O)N(Cc1ccc(Cl)cc1)C1CCS(=O)(=O)C1 (stereo unspecified) | 1570 (inactive) |
| OCC1(CCc2ccccc2)CCN(Cc2ccc3nsnc3c2)CC1 | 2510 (active) |

Source: PubChem BioAssay AID1051 (The Scripps Research Institute Molecular Screening Center, 2008)
